Results taken from PubChem BioAssay (NCATS).
Values joined by “and” are separate entries in the source; they are usually repeats but may differ in a detail not shown here. Equal entries are not always repeated. Results filed as inconclusive are left out. Active and inactive are the calls of the source. Unless noted, the call rests on the fitted dose curve; in most records, active means well fitted cell-killing curve with a large enough effect; inconclusive means small, poorly fitted or top-dose-only effect; inactive means flat fitted curve, though single readings scatter.

Tests used:
[1] = Cell Viability - LYMP2-013 (AID 970); further: series mostly up to about 92 µM; nearly all actives have a fitted effect of over 55% in size
Summary of the method: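 Human lymphoblastoid cells, 2500/well, were preincubated 5 hr at 37 C, then treated with compounds for 24 hr at 37 C in complete medium. Intracellular ATP was read by CellTiter-Glo luminescence; AC50 from Hill-equation fits of concentration-response data.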

[2] = Cell Viability - LYMP2-015 (AID 971); further: nearly all actives have a fitted effect of over 55% in size
Summary of the method: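 Human lymphoblastoid cells (2500/well) in complete medium were preincubated 5 hr at 37 C, then compound-treated 24 hr at 37 C. Intracellular ATP was read by CellTiter-Glo luminescence after 30 min at room temperature; AC50 came from Hill-equation concentration-response fits.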

[3] = Cell Viability - LYMP2-017 (AID 972); further: series mostly up to about 92 µM; nearly all actives have a fitted effect of over 55% in size
Summary of the method: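 Human lymphoblastoid cells (2500/well) were seeded in complete medium, held 5 hr at 37 C, then exposed to compounds for 24 hr at 37 C. Intracellular ATP was read by CellTiter-Glo luminescence after 30 min at room temperature, with AC50 values from Hill-equation fits.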

[4] = Cell Viability - LYMP2-019 (AID 973); further: nearly all actives have a fitted effect of over 55% in size
Summary of the method: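 Human lymphoblastoid cells were seeded at 2500 cells/well, preincubated 5 hr at 37 C, then exposed to compounds for 24 hr at 37 C in complete medium. Intracellular ATP was measured by CellTiter-Glo luminescence; AC50 from Hill fits.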

[5] = Cell Viability - LYMP2-021 (AID 974)
Summary of the method: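 Human lymphoblastoid cells (2500/well) were preincubated 5 hr at 37 C, then exposed to compounds for 24 hr at 37 C in complete medium. Intracellular ATP was read by CellTiter-Glo luminescence; AC50 came from Hill-equation fits of concentration-response data.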

[6] = Cell Viability - LYMP2-023 (AID 975)
Summary of the method: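 Human lymphoblastoid cells (2500/well) were preincubated 5 hr at 37 C, then exposed to compounds for 24 hr at 37 C in complete medium. Cellular ATP was read by CellTiter-Glo luminescence, and AC50 came from Hill-equation fits.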

[7] = Cell Viability - LYMP2-002 (AID 977);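 further: series mostly up to about 92 µM; compound exposure lasted 24 h at 37 °C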
Summary of the method: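 Cytotoxicity is scored as concentration-dependent loss of cellular ATP in a human lymphoblastoid line after 24 hr compound treatment at 37 C. AC50 is obtained by modelling concentration-response data with the Hill equation.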

[8] = Cell Viability - LYMP2-006 (AID 978); further: series mostly up to about 92 µM; nearly all actives have a fitted effect of over 60% in size
Summary of the method: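 qHTS, 1536-well; 2500 cells/well, 5 hr 37 C; cpd 24 hr 37 C; CellTiter-Glo 30 min RT; luminescence. Tetraoctylammonium bromide pos. ctrl. AC50 via Hill eqn.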

[9] = Cell Viability - LYMP2-007 (AID 979);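 further: cells exposed to compound for 24 h before reading; nearly all actives have a fitted effect of over 60% in size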
Summary of the method: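 Human lymphoblastoid cells (2500/well) were plated in complete medium, incubated 5 hr at 37 C, then exposed to compounds for 24 hr at 37 C. Intracellular ATP was read by CellTiter-Glo luminescence after 30 min at room temperature; AC50 from Hill fits.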

[10] = Cell Viability - LYMP2-008 (AID 980); further: nearly all actives have a fitted effect of over 60% in size
Summary of the method: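 Human lymphoblastoid cells (2500/well) were plated, held 5 hr at 37 C, then exposed to compounds for 24 hr at 37 C in complete medium. Intracellular ATP was read by CellTiter-Glo luminescence; AC50 from Hill-fitted concentration-response.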

[11] = Cell Viability - LYMP2-010 (AID 981); further: nearly all actives have a fitted effect of over 55% in size
Summary of the method: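 Human lymphoblastoid LYMP2-010 cells (2500/well) were preincubated 5 hr at 37 C, then exposed to compounds for 24 hr at 37 C in complete medium. Intracellular ATP was measured by CellTiter-Glo luminescence after 30 min at room temperature; AC50 from Hill-fitted concentration-response.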

[12] = Cell Viability - LYMP2-012 (AID 982)
[13] = Cell Viability - LYMP2-014 (AID 983); further: series mostly up to about 92 µM; nearly all actives have a fitted effect of over 50% in size
Summary of the method: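 Human lymphoblastoid cells (2500/well) were pre-incubated 5 hr at 37 C, then exposed to compounds in complete medium for 24 hr at 37 C. Intracellular ATP was read by CellTiter-Glo luminescence after 30 min at room temperature; AC50 from Hill fits.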

[14] = Cell Viability - LYMP2-016 (AID 984); further: nearly all actives have a fitted effect of over 55% in size
Summary of the method: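 qHTS, 1536-well: 2500 LYMP2-016 cells/well, 5 hr 37 C, compound added, 24 hr 37 C, CellTiter-Glo 30 min RT, luminescence. Tetraoctylammonium bromide positive control. AC50 via Hill fit.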

[15] = Cell Viability - LYMP2-018 (AID 985);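 further: compound exposure lasted 24 hr at 37 °C; nearly all actives have a fitted effect of over 50% in size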
Summary of the method: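 Human lymphoblastoid cells (2500/well) were pre-incubated 5 hr at 37 C, then exposed to compounds for 24 hr at 37 C in complete medium. Viability was read as intracellular ATP by CellTiter-Glo luminescence; AC50 values came from Hill-equation fits.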

[16] = Cell Viability - LYMP2-020 (AID 986)
Summary of the method: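 Human lymphoblastoid cells, 2500/well, were pre-incubated 5 hr at 37 C, then exposed to compounds for 24 hr at 37 C in complete medium. Intracellular ATP was read by CellTiter-Glo luminescence, and AC50 was derived by Hill fitting of concentration-response data.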

[17] = Cell Viability - LYMP2-022 (AID 987); further: nearly all actives have a fitted effect of over 55% in size
Summary of the method: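 Human lymphoblastoid cells, 2500/well, preincubated 5 hr at 37 C, then exposed to compounds over a concentration range for 24 hr at 37 C in complete medium. Viability read as intracellular ATP by CellTiter-Glo luminescence after 30 min at room temperature; AC50 from Hill fits.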

[18] = Cell Viability - LYMP2-026 (AID 989); further: nearly all actives have a fitted effect of over 50% in size
Summary of the method: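 Human lymphoblastoid cells (2500/well) in complete medium were preincubated 5 hr at 37 C, then exposed to compounds for 24 hr at 37 C. Cellular ATP was read by CellTiter-Glo luminescence; AC50 from Hill-equation fits of concentration-response data.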

[19] = Cell Viability - LYMP1-002 - Assay at 24 hr (AID 993)
Summary of the method: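 Human lymphoblastoid LYMP1-002 cells, 2500/well in complete medium, were treated with compounds for 24 h at 37 C; intracellular ATP was read by CellTiter-Glo luminescence. AC50 values came from Hill-equation fits of qHTS concentration-response data.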

[20] = target: Estrogen receptor (Homo sapiens) (UniProt P03372); assay: qHTS assay for small molecule antagonists of estrogen receptor alpha signaling (AID 588513; active means well fitted curve in the direction sought with a large enough effect in the signal ratio, with a control signal flat, not every such curve was filed as active; the % refers to the signal ratio)
Summary of the method: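 Beta-lactamase reporter, antagonist mode, HEK 293 GripTite cells; 0.5nM E2 stimulus, 18 h, 37 C; CCF4 dye 2 h RT; fluorescence. IC50 and efficacy from Hill fits, normalized to E2 and DMSO.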

[21] = target: Estrogen receptor (Homo sapiens) (UniProt P03372); assay: qHTS assay for small molecule agonists of estrogen receptor alpha signaling (AID 588514; calls by dose curve; further: potency means the concentration at half of the fitted maximal effect; nearly all actives have a fitted effect of over 70% in size)
Summary of the method: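 ER-alpha-UAS-bla GripTite HEK 293 cells in medium with 2% charcoal/dextran-treated FBS were treated with compound titrations at 37 C for 18 hrs; beta-lactamase reporter read by CCF4 fluorescence after 2 hrs at RT.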

[22] = target: Bile acid receptor (Homo sapiens) (UniProt Q96RI1); assay: qHTS assay for small molecule antagonists of farnesoid X receptor signaling (AID 588526; calls by dose curve)
Summary of the method: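 Beta-lactamase reporter antagonist mode: HEK293T FXR-UAS-bla cells, titrated compound, CDCA stimulation, 16 h 37 C, CCF4 dye 2 h RT. Data normalized to CDCA 50 uM and DMSO; Hill-fit IC50.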

[23] = target: Glucocorticoid receptor (Homo sapiens) (UniProt P04150); assay: qHTS assay for small molecule antagonists of glucocorticoid receptor signaling (AID 588533; active means well fitted inhibition curve with a large enough effect in the signal ratio, with a control signal flat, not every such curve was filed as active; the % refers to the signal ratio;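 further: cells stimulated with 2 nM dexamethasone as agonist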)
Summary of the method: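 Antagonist-mode qHTS: compound titrations added to GRE-bla HeLa cells, then dexamethasone 2 nM final; 18 h, 37 C. CCF4 FRET fluorescence normalized to dexamethasone and DMSO; IC50 from Hill fit.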

[24] = qHTS assay for small molecule antagonists of peroxisome proliferator-activated receptor delta signaling (AID 588535; active means well fitted inhibition curve with a large enough effect in the signal ratio, with a control signal flat, not every such curve was filed as active; the % refers to the signal ratio;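 on max response: cells co-treated with a PPAR-delta agonist as stimulator during compound exposure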); settings: HEK293T PPARd-UAS-bla, beta-lactamase FRET ratio, 18 h; 460 nm channel
Summary of the method: (§1)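 Cell-based beta-lactamase assay in antagonist mode: 4000 HEK293T PPAR-delta-UAS-bla cells per well, 5 hr preincubation then 18 hr compound incubation at 37 C. IC50 obtained by Hill equation fitting.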

[25] = target: Peroxisome proliferator-activated receptor delta (Homo sapiens) (UniProt Q03181); assay: as above
Summary of the method: as §1

Peroxisome proliferator-activated receptor delta (Homo sapiens), sequence (Q03181 whole entry, looked up): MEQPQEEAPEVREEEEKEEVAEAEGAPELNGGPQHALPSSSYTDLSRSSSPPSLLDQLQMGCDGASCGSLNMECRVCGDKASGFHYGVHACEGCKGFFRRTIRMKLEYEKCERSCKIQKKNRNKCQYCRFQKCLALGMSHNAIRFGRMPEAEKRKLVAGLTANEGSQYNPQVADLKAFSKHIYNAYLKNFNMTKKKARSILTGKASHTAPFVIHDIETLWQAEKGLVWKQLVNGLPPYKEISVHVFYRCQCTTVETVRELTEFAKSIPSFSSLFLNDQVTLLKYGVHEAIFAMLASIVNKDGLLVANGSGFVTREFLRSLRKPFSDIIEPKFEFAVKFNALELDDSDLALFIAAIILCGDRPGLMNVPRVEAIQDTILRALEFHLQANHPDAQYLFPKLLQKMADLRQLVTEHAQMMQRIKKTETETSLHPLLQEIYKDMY
Bile acid receptor (Homo sapiens), sequence (Q96RI1 whole entry, looked up): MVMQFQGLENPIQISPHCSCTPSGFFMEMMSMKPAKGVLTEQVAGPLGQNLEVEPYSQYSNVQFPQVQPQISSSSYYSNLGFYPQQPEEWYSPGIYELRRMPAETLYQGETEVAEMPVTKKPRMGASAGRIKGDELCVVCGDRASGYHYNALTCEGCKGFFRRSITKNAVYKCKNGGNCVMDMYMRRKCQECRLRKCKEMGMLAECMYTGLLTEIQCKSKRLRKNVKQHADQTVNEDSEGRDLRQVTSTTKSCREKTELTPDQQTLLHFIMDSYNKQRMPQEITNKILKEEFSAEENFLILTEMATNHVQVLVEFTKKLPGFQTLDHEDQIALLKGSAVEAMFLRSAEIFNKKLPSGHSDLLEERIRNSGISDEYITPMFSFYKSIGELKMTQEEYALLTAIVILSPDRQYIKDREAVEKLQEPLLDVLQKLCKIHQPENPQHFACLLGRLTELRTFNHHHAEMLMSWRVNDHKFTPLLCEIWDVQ
Glucocorticoid receptor (Homo sapiens), sequence (P04150 whole entry, looked up): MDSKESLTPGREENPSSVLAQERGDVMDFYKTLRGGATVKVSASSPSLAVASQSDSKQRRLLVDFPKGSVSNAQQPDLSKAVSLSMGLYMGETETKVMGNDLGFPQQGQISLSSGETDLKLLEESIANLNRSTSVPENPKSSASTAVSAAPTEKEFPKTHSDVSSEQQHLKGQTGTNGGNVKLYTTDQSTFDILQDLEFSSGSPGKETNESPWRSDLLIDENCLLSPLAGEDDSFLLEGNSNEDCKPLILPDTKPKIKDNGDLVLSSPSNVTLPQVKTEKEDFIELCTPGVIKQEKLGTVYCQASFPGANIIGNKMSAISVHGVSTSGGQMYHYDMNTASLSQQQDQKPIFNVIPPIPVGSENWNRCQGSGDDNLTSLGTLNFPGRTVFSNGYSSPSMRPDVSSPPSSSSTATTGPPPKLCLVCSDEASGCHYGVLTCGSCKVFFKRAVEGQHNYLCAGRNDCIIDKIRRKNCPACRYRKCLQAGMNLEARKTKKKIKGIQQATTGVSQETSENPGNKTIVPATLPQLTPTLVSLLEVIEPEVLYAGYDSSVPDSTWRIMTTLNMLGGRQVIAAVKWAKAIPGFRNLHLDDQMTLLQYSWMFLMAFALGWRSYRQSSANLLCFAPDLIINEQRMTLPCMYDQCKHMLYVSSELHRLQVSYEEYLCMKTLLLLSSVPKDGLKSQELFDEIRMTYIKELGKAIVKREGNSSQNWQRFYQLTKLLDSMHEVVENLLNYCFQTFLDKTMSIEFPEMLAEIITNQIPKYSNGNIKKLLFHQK
Estrogen receptor (Homo sapiens), sequence (P03372 whole entry, looked up): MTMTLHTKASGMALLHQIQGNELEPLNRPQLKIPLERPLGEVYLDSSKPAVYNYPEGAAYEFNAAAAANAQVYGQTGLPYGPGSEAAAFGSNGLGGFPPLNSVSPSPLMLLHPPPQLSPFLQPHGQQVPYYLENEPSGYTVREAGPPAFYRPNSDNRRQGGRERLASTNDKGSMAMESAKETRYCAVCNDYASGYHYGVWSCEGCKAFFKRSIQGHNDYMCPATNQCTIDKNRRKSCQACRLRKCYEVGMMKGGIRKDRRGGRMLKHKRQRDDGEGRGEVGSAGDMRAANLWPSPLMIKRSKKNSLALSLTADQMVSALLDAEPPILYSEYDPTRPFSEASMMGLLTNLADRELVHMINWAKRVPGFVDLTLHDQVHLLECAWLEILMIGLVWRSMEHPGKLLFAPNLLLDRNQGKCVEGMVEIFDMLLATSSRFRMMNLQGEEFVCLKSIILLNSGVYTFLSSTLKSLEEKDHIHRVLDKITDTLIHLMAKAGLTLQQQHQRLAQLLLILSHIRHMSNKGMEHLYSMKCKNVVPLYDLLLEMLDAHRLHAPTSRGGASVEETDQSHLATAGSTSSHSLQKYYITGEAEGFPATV

CC(CCC(=O)O)(c1ccc(O)cc1)c1ccc(O)cc1
inactive: Potency [1] | Potency [2] | Potency [3] | Potency [4] | Potency [5] | Potency [6] | Potency [7] | Potency [8] | Potency [9] | Potency [10] | Potency [11] | Potency [12] | Potency [13] | Potency [14] | Potency [15] | Potency [16] | Potency [17] | Potency [18] | Potency [19] | outcome [20] | Potency [22] | Potency [23] | outcome [25]
-42.6% and 42.4%: max response [24]
active: Potency [21] 12.6 µM
